Screening results as filed in PubChem BioAssay.
Shown is part of a subset that was picked to be rich in hits.
PI5P4Ka inh: blocks human PI5P4K alpha kinase activity. P48426. PI5P4Kalpha enzyme, ADP-Glo luminescence, 60 min; stronger effect = lower value. max response, %. hit rate 1.2% among 330,000. AID 652105; active = max response of -50% or lower; inconclusive = between -30% and -50%; inactive = -30% or higher; also: value at the top dose of about 77 µM
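Controls without substrate or without enzyme flank wells where PI5P4Kalpha converts substrate using 5 microM ATP (final). Incubation lasts 60 minutes at room temperature; ADP formed is read by ADP-Glo luminescence.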
PGK inhibitor: inhibitors of T. brucei phosphoglycerate kinase | PGK/GAPDH coupled, Kinase-Glo luminescence, 60 min | Potency, µM (top dose mostly 57.5 µM), inactives show top-dose activity change, negative = inhibition, usual class: inhibitors | hit rate 0.043% among 380,000 | AID 602233; also: potency is read from the fitted curve at half-maximal effect; nearly all actives have a fitted effect of over 60% in size
Target sequence (P07378 whole entry, looked up): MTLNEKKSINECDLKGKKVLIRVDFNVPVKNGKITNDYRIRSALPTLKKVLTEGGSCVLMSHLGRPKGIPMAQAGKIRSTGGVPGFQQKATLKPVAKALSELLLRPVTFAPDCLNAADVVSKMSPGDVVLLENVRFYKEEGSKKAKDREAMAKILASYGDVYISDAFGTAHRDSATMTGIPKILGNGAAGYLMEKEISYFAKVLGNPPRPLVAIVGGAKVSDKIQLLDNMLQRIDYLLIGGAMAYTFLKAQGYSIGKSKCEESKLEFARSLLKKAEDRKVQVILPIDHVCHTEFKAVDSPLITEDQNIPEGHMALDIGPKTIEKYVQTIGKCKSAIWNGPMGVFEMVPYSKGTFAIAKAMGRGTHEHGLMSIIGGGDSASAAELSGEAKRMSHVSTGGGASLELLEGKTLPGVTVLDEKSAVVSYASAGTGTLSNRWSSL
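Recombinant glycosomal PGK reaction used 1,3-bisphosphoglycerate generated in-well by GAPDH (100nM final) in 100mM TEA pH 7.6, 5mM MgCl2, 0.01% Tween-20. After 60 minutes at room temperature, ATP was read by Kinase-Glo Plus luminescence end-point.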
Pin1 inh: inhibitors of human Pin1. Potency, µM (top dose mostly 115 µM), for inactives: top-dose activity, negative = inhibition, actives largely listed as inhibitors. Pin1 FP peptide displacement, HiFluor488, 10 min. hit rate 0.009% among 390,000; active = well fitted inhibition curve with a large enough effect in the polarisation, with a control signal flat, not every such curve was filed as active; inconclusive = small, poorly fitted or top-dose-only effect, or effect the other way, or a change in a side signal; inactive = no such curve, though single readings can be large or run the other way; the % refers to the polarisation; also: potency is read from the fitted curve at half-maximal effect
Target sequence (Q13526 whole entry, looked up): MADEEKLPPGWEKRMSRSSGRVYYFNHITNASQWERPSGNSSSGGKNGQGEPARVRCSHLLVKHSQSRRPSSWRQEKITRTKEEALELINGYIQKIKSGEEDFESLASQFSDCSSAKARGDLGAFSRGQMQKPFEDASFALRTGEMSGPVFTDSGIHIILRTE
PI4K2A block: blocks human PI4K2A kinase activity. purified PI4K2A, ADP-Glo luminescence, 1 h; stronger effect = lower value. hit rate 0.13% among 420,000. Q9BTU6. AID 1346378. activity change, negative = inhibition, % at 76.9 µM; in the data active = activity change below about -50%; inconclusive = mostly about -30% to -49%;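 also: -100% = wells without enzyme as full effect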
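ADP-Glo luminescence measured ADP generated by PI4K2A enzyme (4 ug/mL before mixing) with 1.2 mM PI substrate (pre-mix) and 300 microM ATP (pre-mix). Tris pH7.5 buffer with MgCl2, Triton X-100; 1 h reaction at ambient temperature.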
Tb PFK inh: blocks T. brucei phosphofructokinase | T. brucei PFK, ADP-Glo luminescence | O15648 | hit rate 0.17% among 330,000 | Potency, µM (series often up to 57.5 µM), inactives show at the highest dose activity, negative = inhibition, hits mostly inhibitors | AID 485367;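 also: potency is read from the fitted curve at half-maximal effect; 0% = uninhibited 1x PFK enzyme wells and -100% = no-enzyme wells; nearly all actives have a fitted effect of over 60% in size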
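1.25 nM PFK with 0.5 mM F6P and 0.1 mM ATP in 0.1 M TEA pH 8.0, 5 mM MgCl2, incubated 45 min at room temperature; ADP measured by ADP-Glo luminescence; compounds titrated up to 57 uM.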
Starred values were filed as active, the others as inactive; i = inactive; ? = inconclusive; nt = no result given. Unless noted, calls follow the shape of the dose curve; as a rule, active = well fitted curve in the direction sought with a large enough effect; inconclusive = small, poorly fitted or top-dose-only effect, or another doubt; inactive = no such curve, though single readings can be large; an effect the other way counts as inactive or inconclusive. Unless noted, % is scaled to controls: 0 for no effect and ±100 for the full control effect.

SMILES	PI5P4Ka inh	PGK inhibitor	Pin1 inh	PI4K2A block	Tb PFK inh
COC(=O)c1cn(-c2ccccc2)nc1C(=O)OC	nt	-1%	-10%	2	3%
CC(=Cc1ccccc1)C=C1SC(=S)N(CCCC(=O)Nc2ccc(C(=O)O)c(O)c2)C1=O	-57*	nt	nt	-9	nt
CCOC(=O)COc1nc(-c2ccco2)cc(-c2ccco2)c1C#N	?	1%	60%	?	-4%
Cc1ccc(/C=C/C(=O)O)cc1S(=O)(=O)N1CCCc2ccccc21	-90*	3%	7%	-2	1%
O=c1oc(Nc2ccc(F)cc2)nc2ccccc12	3	0%	-4%	-57*	-3%
O=C1OC(c2ccccc2)(c2ccccc2)N2CCN(C(=O)NCc3ccc(F)cc3)CC12 (stereo not drawn)	nt	nt	8%	nt	nt
Cc1ccc(C(=O)/C=C/C(=O)c2ccc(C)cc2)cc1	-53*	i	5%	-1	-25%
COC1=CC(=Cc2c(N)n3nc(CC(=O)N4CCCCC4)sc3nc2=O)C=C(OC)C1=O	-58*	-4%	?	2	-1%
Cn1c(SCC(=O)c2ccc(-c3ccccc3)cc2)nnc1-c1ccco1	-62*	1%	?	-9	-26%
CCOC(=O)C1=C(O)/C(=C\c2ccc(CNS(=O)(=O)c3ccc(Br)cc3)o2)N=C1C	-58*	-13%	?	-12	-1%
O=C1S/C(=C\c2ccc(O)c([N+](=O)[O-])c2)C(=O)N1Cc1cccc([N+](=O)[O-])c1	-78*	-11%	?	2	0%
O=c1c(C(c2ccc(O)cc2)c2c(O)nc3n(c2=O)CCS3)c(O)nc2n1CCS2	-59*	-3%	0%	?	?
CCCCC#Cc1ccccc1CC(=O)Nc1ccccc1	8	-4%	-3%	-7	-2%
N#Cc1c(-c2ccccc2)[nH]c(=S)[nH]c1=O	-62*	6%	4%	-9	3%
Cc1[nH]n(-c2ccccc2)c(=S)c1C=Nc1cccc([N+](=O)[O-])c1	-105*	-9%	-4%	-16	-28%
Cc1nc(C(=O)N(C)C)nn1-c1ccc(Cl)cc1Cl	2	-1%	3%	0	-2%
O=C(NCCc1nc2ccccc2n1CCO)C1CCCCC1	nt	nt	-5%	nt	nt
COC(=O)[C@]12C[C@H](CC(=O)NCc3cccs3)C(=O)N(Cc3ccco3)C1=C[C@H](COCc1ccccc1)O[C@@H]2C	nt	nt	nt	-2	nt
CCC(=O)Nc1nc(C)c(-c2csc(Nc3cccc(C(=O)O)c3)n2)s1	-23	i	6%	-6	17%
CN(C)/C=C/C(=O)c1ccc2noc(-c3cccc(F)c3)c2c1	-66*	nt	?	-2	-3%
CCOC(=O)N1C(=O)C[C@](Sc2ccc(OC)cc2)(C(=O)N2CCN(C(C)=O)CC2)[C@H]1c1ccc(OC)cc1	nt	nt	nt	7	nt
COc1cccc(C2c3c(ncn(-c4ccccc4C(C)(C)C)c3=N)Oc3ccc4ccccc4c32)c1 (stereo not drawn)	nt	nt	20%	nt	nt
NS(=O)(=O)c1ccc(CCNC(=O)CCS(=O)(=O)c2ccc(Br)cc2)cc1	-14	nt	-9%	-4	15µM*
N#Cc1c(-c2ccco2)cc(-c2ccccn2)nc1N	-67*	-7%	?	-23	-6%
O=C1NC(=S)SC1=Cc1ccc2c(c1)OCO2	-78*	-6%	-5%	8	nt
SMILES	PI5P4Ka inh	PGK inhibitor	Pin1 inh	PI4K2A block	Tb PFK inh
CC1=NN(c2cccc([N+](=O)[O-])c2)C(=O)C1	13	i	-9%	-50*	6%
COc1ccc(CCC(=O)Nc2c(-c3ccc(N(C)C)cc3)[nH][nH]c2=O)cc1	-60*	nt	nt	-64*	nt
Cc1ccc(/C=C/C(=O)Nc2nnc(SCc3ccc(C#N)cc3)s2)o1	-72*	-4%	29%	?	2%
COC(=O)c1ccccc1NC(=O)c1noc2c1CCC2	nt	?	?	-2	?
CC(=O)Nc1cccc(-c2cc(NC(C)=O)c3ncc(-c4cccc(C(C)=O)c4)n3c2)c1	-11	nt	nt	2	nt
Cc1c(Cc2ccccc2)sc(NC(=O)c2ccco2)c1C(N)=O	nt	nt	7%	10	-3%
CCOC(=O)C(C)Sc1nc(-c2ccco2)cc(C(F)(F)F)c1C#N (stereo not drawn)	-56*	0%	41%	9	-6%
COc1cc(-c2c(C#N)c(=O)[nH]c3c2c(C)nn3-c2ccccc2)ccc1O	-63*	-15%	-4%	-2	1%
CC(=NNC(=O)CSc1nnc(-c2ccc(C(C)(C)C)cc2)n1-c1ccccc1)c1cccc2ccccc12	nt	nt	nt	-6	nt
C[C@@H]1C[C@H]2[C@@H]3CCC4=CC(=O)C=C[C@]4(C)[C@@]3(F)C(O)C[C@]2(C)[C@@]1(O)C(=O)CO (stereo partly drawn)	nt	nt	1%	nt	nt
COc1ccccc1Cc1c(-c2ccco2)nc2ccc(Cl)cn12	?	nt	nt	-18	nt
CCC(=O)Oc1ccc2c(c1)CC[C@@H]1[C@@H]2CC[C@@]2(C)[C@H]1C[C@@H](OC(=O)CC)[C@@H]2OC(=O)CC	nt	nt	nt	2	nt
Cc1cc(SCC(=O)c2cccc([N+](=O)[O-])c2)nc(=O)[nH]1	-58*	-9%	?	-6	11%
O=C(CSc1nnc(-c2ccco2)n1Cc1ccccc1)c1ccccc1	2	-1%	12%	-3	-6%
CCn1c(CC(=O)Nc2ccccc2OC)nnc1SCC(=O)Nc1ccccc1F	0	-5%	8%	1	-4%
Cc1ccc(C(=O)O/N=C(\N)c2ccccn2)cc1C	-1	?	4%	?	-13%
Cc1ccc(C)n1Cc1ccc(C(=O)O)cc1	nt	3.2µM*	?	?	6.7µM*
Cc1ccc(S(=O)(=O)CCC(=O)OCC(=O)Nc2sccc2C#N)cc1	-60*	-5%	nt	-5	nt
CCn1c(SCC(=O)Nc2cccc3ccccc23)nnc1-c1cccs1	nt	nt	nt	-2	nt
O=C(NN=Cc1ccccc1OC(F)F)c1ccc(NS(=O)(=O)c2cccs2)cc1	-63*	-4%	21%	-2	0%
O=S(=O)(c1ccc2c(c1)OCCO2)N1CCN(S(=O)(=O)c2cccs2)CC1	nt	nt	1%	nt	nt
CSc1ccc(/C=C/C(=O)c2c(O)cc(C)oc2=O)cc1	-54*	-12%	?	-1	0%
Cc1n[nH]c(=S)n(NC(=O)/C=C/C(=O)Nn2c(=S)[nH]nc(C)c2=O)c1=O	?	?	?	-4	-20%
O=C(CSc1n[nH]c(=O)[nH]c1=O)Nc1ccc(C(=O)O)cc1	-64*	i	1%	-5	2%
Cc1ccc(C)c(SC2=NS(=O)(=O)c3ccccc32)c1	nt	nt	-7%	nt	nt
COc1cccc(Cn2ncc3c4sc(SC)cc4n(C)c3c2=O)c1	nt	nt	4%	nt	nt
O=c1c2cc3cc(Cl)ccc3nc2ncn1CCc1c[nH]c2ccccc12	nt	nt	nt	-7	nt
CCS(=O)(=O)c1ccc(OC)c(C(=O)OC)c1	nt	nt	nt	1	nt
CC1=Nc2ccccc2/C1=C/c1c(N)n2c(S(=O)(=O)CC(C)C)nsc2nc1=O	-65*	-11%	1%	1	23%
O=C(NCCN1CCC(Cc2ccccc2)CC1)C1CCCN(S(=O)(=O)c2ccc([N+](=O)[O-])cc2)C1 (stereo not drawn)	nt	nt	nt	3	nt
